From PubChem BioAssay (Tox21)
Inconclusive results are not listed. Calls of active or inactive are those of the source. The call rests on the fitted dose curve; in most records, active means well fitted curve in the direction sought with a large enough effect in the repeat runs; inconclusive means weak or mixed curves; inactive means no such curve, though single readings can be large; an effect the other way counts as inactive or inconclusive.

Experiments:
[1] = A CellTox Green Cytotoxicity Assay to monitor cytotoxicity in HepG2 cells - 16 hour (AID 1224876); further: nearly all actives have a fitted effect of over 45% in size; further: potency means the concentration at half of the fitted maximal effect
How it was run: (§1)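 Cytotoxicity was tracked as dead-cell DNA fluorescence in HepG2 cells treated with test compounds at 37 C; each time-point value comes from one kinetic series spanning 0, 8, 16, 24, 32 and 40 h.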

[2] = qHTS RealTime-Glo MT Cell Viability Assay in HepG2 cells - 32 hour (AID 1224877); further: nearly all actives have a fitted effect of over 55% in size
How it was run: (§2)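 Real-time, nonlytic viability: 600 HepG2 cells/well mixed with NanoLuc enzyme plus prosubstrate; 5 h settle, compound (DMSO) added by pintool; luminescence monitored over 40 h at 37 C.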

[3] = A CellTox Green Cytotoxicity Assay to monitor cytotoxicity in HepG2 cells - 40 hour (AID 1224879); further: nearly all actives have a fitted effect of over 40% in size; further: potency means the concentration at half of the fitted maximal effect
How it was run: as §1

[4] = qHTS RealTime-Glo MT Cell Viability Assay in HEK293 cells - 0 hour (AID 1224880); further: top concentration of the series differs between compounds; nearly all actives have a fitted effect of over 45% in size
How it was run: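 Kinetic, non-lysing viability readout. Seed HEK293 (600/well) with reagent, incubate 5 h at 37 C/5% CO2, pin 23 nL compound in DMSO, incubate at 37 C, read luminescence at 0, 8, 16, 24, 32, 40 h.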

[5] = A CellTox Green Cytotoxicity Assay to monitor cytotoxicity in HEK293 cells - 32 hour (AID 1224881); further: nearly all actives have a fitted effect of over 40% in size; further: potency means the concentration at half of the fitted maximal effect
How it was run: (§3)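 Real-time, in one plate: 600 HEK293 cells/well with dead-cell DNA dye, pinned compound after 5 h, 37 C incubation over 40 h; viable cells give no appreciable fluorescence.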

[6] = A CellTox Green Cytotoxicity Assay to monitor cytotoxicity in HepG2 cells - 0 hour (AID 1224882); further: nearly all actives have a fitted effect of over 35% in size; further: potency means the concentration at half of the fitted maximal effect
How it was run: as §1

[7] = A CellTox Green Cytotoxicity Assay to monitor cytotoxicity in HepG2 cells - 32 hour (AID 1224883); further: nearly all actives have a fitted effect of over 50% in size; further: potency means the concentration at half of the fitted maximal effect
How it was run: as §1

[8] = A CellTox Green Cytotoxicity Assay to monitor cytotoxicity in HEK293 cells - 8 hour (AID 1224884); further: nearly all actives have a fitted effect of over 35% in size; further: potency means the concentration at half of the fitted maximal effect
How it was run: as §3

[9] = qHTS RealTime-Glo MT Cell Viability Assay in HepG2 cells - 16 hour (AID 1224885); further: nearly all actives have a fitted effect of over 50% in size
How it was run: as §2

[10] = A CellTox Green Cytotoxicity Assay to monitor cytotoxicity in HepG2 cells - 24 hour (AID 1224878); further: nearly all actives have a fitted effect of over 45% in size; further: potency means the concentration at half of the fitted maximal effect
How it was run: as §1

Measured: Potency

CCOC(=O)CC#N
not listed: [10]
inactive: all other assays above

Cc1cc(O)c2c(c1)C(=O)c1cccc(O)c1C2=O
not listed: [10]
inactive: all other assays above

C=CCOC(=O)c1ccc(C(=O)OCC=C)c(C(=O)OCC=C)c1
not listed: [10]
inactive: all other assays above

CC(=O)OC[C@H]1O[C@@H](OC(C)=O)[C@H](OC(C)=O)[C@@H]1OC(C)=O
not listed: [10]
inactive: all other assays above

CCN(CCO)c1cccc(C)c1
not listed: [10]
inactive: all other assays above

COc1cc(C=O)ccc1OC(=O)C(C)C
not listed: [10]
inactive: all other assays above

CCCCCCCCCCC
not listed: [10]
inactive: all other assays above

CCCCC[Si](OCC)(OCC)OCC
not listed: [2] | [9]
inactive: all other assays above

O=C(O)c1ccccc1C(=O)Nc1ccc(S(=O)(=O)Nc2nccs2)cc1
not listed: [10]
inactive: all other assays above

C[C@@H]1C[C@H]2[C@@H]3C[C@H](F)C4=CC(=O)C=C[C@]4(C)[C@@]3(F)[C@@H](O)C[C@]2(C)[C@@]1(O)C(=O)CO
inactive: [1] | [2] | [3] | [5] | [8] | [9]

CCC(C)(C)C1CCC(=O)CC1
not listed: [10]
inactive: all other assays above

CCCCC(=O)N(C)C
not listed: [10]
inactive: all other assays above

Nc1ccc(C(=O)OCC(O)CO)cc1 (stereo not drawn)
not listed: [10]
inactive: all other assays above

O=C(Oc1ccccc1C(=O)O)c1ccccc1O
not listed: [10]
inactive: all other assays above

CO[Si](CCCCl)(OC)OC
not listed: [10]
inactive: all other assays above

CCCCOC(=O)[C@@H](C)Oc1ccc(Oc2ccc(C(F)(F)F)cn2)cc1
not listed: [2]
inactive: all other assays above

O=C(/C=C/c1ccccc1)NCCO
active: [1] 9.52 µM | [10] 6.74 µM | [3] 6.01 µM | [5] 6.74 µM | [6] 6.01 µM | [7] 8.49 µM | [8] 9.52 µM
inactive: [4]

CCCCCCCCCCCCC
not listed: [10]
inactive: all other assays above

O=C1CC[C@H](C(=O)N2CCCCC2)N1
not listed: [10]
inactive: all other assays above

C1=C\CC/C=C\CC/1
active: [8] 4.07 µM
not listed: [10]
inactive: all other assays above

O=C1OC(=O)c2ccccc21
not listed: [2]
inactive: all other assays above

CCNC(=O)NCCCOc1cccc(CN2CCCCC2)c1
active: [3] 26.8 µM
inactive: [2] | [4] | [5] | [6] | [8]

Cc1ccccc1C(=O)N1CC/C(=N\OS(=O)(=O)O)c2ccc(Cl)cc21
inactive: [2] | [4] | [5] | [8] | [9]
active: [10] 26.8 µM | [3] 23.9 µM

CC(C)COC(=O)COc1ccc(Cl)cc1Cl
active: [8] 43.6 µM
not listed: [2] | [10]
inactive: all other assays above

C=C(C)C(=O)OC1CC(C)CC(C)(C)C1 (stereo not drawn)
inactive: [10] | [4] | [5] | [6] | [8] | [9]

CCN(Cc1cccc(S(=O)(=O)O)c1)c1ccccc1
not listed: [2]
inactive: all other assays above

Cc1ccc(C(=O)C(=O)O)cc1C
not listed: [2] | [5]
inactive: all other assays above
